HP1b chromo inh: HP1-beta chromodomain-methylated histone interaction inhibition. AID 540317. Potency, µM (titrated, usually from 114 µM), without a hit: at the top dose activity change, negative = inhibition, hits mostly inhibitors. P83916. actives 0.56% (n = 390,000). AlphaScreen HP1-beta / biotin-H3K9me3 peptide binding; note: potency is the fitted concentration of half-maximal effect; nearly all actives have a fitted effect of over 70% in size
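Compound inhibition of the preformed complex between 50 nM HP1-beta and 50 nM biotinylated H3K9me3 peptide was read by AlphaScreen. Buffer was PBS pH 7.4 with 0.01% Tween-20. Incubations ran 30 min at room temperature, with 10 ug/mL donor/acceptor beads.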
Six1-Eya2 inh: Six1/Eya2 interaction inhibition. Q15475+O00167. AlphaScreen GST-Six1/His-Eya2 binding, biochemical; hits give low values. activity change, % (no concentration beside the values). actives 0.56% (n = 360,000). AID 651725; in the data active = activity change below about -65%; inconclusive = mostly about -30% to -63%; note: % is set by controls: 0 for no effect and ±100 for the full control effect
Target sequence (O00167 whole entry, looked up): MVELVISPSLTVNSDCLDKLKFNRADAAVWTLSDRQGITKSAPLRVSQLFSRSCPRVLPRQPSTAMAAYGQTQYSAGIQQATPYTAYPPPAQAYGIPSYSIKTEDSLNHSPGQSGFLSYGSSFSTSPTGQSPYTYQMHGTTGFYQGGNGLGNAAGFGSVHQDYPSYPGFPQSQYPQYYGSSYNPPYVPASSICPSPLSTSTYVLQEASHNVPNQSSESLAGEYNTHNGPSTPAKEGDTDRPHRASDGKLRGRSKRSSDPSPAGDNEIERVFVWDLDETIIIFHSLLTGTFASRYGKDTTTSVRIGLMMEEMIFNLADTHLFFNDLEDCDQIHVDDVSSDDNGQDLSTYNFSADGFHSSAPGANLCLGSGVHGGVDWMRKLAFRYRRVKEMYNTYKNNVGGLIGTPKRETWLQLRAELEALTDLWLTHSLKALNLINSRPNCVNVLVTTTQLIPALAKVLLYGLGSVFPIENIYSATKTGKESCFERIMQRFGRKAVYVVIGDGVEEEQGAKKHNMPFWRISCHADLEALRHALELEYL
Target sequence (Q15475 whole entry, looked up): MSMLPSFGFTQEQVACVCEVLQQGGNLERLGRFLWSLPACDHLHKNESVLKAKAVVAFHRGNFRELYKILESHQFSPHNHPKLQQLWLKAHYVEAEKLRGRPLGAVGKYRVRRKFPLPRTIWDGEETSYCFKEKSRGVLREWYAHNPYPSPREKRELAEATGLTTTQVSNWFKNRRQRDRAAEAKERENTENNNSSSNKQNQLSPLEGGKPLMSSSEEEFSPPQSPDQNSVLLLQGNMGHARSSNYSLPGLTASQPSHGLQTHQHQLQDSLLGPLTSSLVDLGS
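Six1/Eya2 binding was read as AlphaScreen signal after compounds were pinned into GST-Six1 plus His-tagged Eya2 (5X stock 250/500 nM) in pH 8.0 Tris/NaCl/TCEP buffer, beads added, then incubated 1 h, 37 C, dark.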
BAZ2B inh: blocks human BAZ2B. Q9UIF8. AlphaScreen BAZ2B-H3K14Ac peptide displacement. Potency, µM (doses to about 114 µM), for the others: top-dose activity change, negative = inhibition, usual class: inhibitors. actives 4.4% (n = 360,000). AID 504333; note: potency is the fitted concentration of half-maximal effect; % is set by controls: 0 for no effect and ±100 for the full control effect; nearly all actives have a fitted effect of over 60% in size
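Multi-concentration screen (max 110 uM) measuring displacement of acetylated histone H3 peptide from BAZ2B by AlphaScreen, using 50 nM protein, 50 nM peptide and 10 ug/mL streptavidin donor plus Ni-chelate acceptor beads.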
CtBP-E1A inh: blocks the CtBP interaction with E1A; activity change, % (concentration not given with the values); AlphaScreen GST-E1A/His-CtBP binding, 1536-well; hits give low values; actives 0.49% (n = 340,000); in the data active = activity change below about -65%; inconclusive = mostly about -30% to -63%; note: % is set by controls: 0 for no effect and ±100 for the full control effect
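AlphaScreen with 125 nM GST-E1A and 125 nM His-CtBP (5X stocks) in Tris pH 8.0, 300 mM NaCl, BSA, Tween 20, TCEP. Compounds preincubated 2 h at 37 deg C, then glutathione donor/nickel acceptor beads added for 1 h at 37 deg C in dark.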
JMJD2A Tudor inh: blocks the human JMJD2A Tudor domain; O75164; Potency, µM (titrated, usually from 114 µM), without a hit: at the highest dose activity change, negative = inhibition, usual class: inhibitors; AlphaScreen JMJD2A-Tudor / H3K4me3 peptide binding; actives 4.4% (n = 390,000); note: potency is the fitted concentration of half-maximal effect; % is set by controls: 0 for no effect and ±100 for the full control effect; nearly all actives have a fitted effect of over 50% in size
G9a inh: G9a (human) methyltransferase inhibition; G9a H3K9 monomethylation, AlphaScreen, 2 h; actives 8.8% (n = 350,000); Potency, µM (highest dose often 102 µM), for inactives: at the top dose activity, negative = inhibition, actives largely listed as inhibitors; note: potency is the fitted concentration of half-maximal effect; % is set by controls: 0 for no effect and ±100 for the full control effect; nearly all actives have a fitted effect of over 75% in size
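Methyltransferase reactions run at room temperature for 2 h (20 nM enzyme, 500 nM biotin-H3K9 peptide, 20 uM SAM) after a 15 min compound preincubation; product detected by AlphaScreen beads and anti-H3K9me1 antibody.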
* marks the source's active call; other numbers are inactive results; [ ] = remark or other dose. Most compounds without a hit are left out; they make up all but 10% or so of the library. Unless noted, calls come from the whole dose curve; as a rule, active = well fitted inhibition curve with a large enough effect; inconclusive = small, poorly fitted or top-dose-only effect; inactive = no such curve, though single readings can be large or run the other way.

What do the screens show for `CN(C)c1c(F)cc(C(=O)NCc2ccccc2)cc1F`?
HP1b chromo inh: 41%; Six1-Eya2 inh: -2; BAZ2B inh: 6%; CtBP-E1A inh: -1; JMJD2A Tudor inh: -2%; G9a inh: -1%

What do the screens show for `COc1c2c(cc3ccc(=O)oc13)CCO2`?
HP1b chromo inh: 26%; Six1-Eya2 inh: 2; BAZ2B inh: 2%; CtBP-E1A inh: 5; JMJD2A Tudor inh: -4%; G9a inh: inconclusive

Results for COc1ccc(N2Cc3ccccc3C2=NC(=O)c2cccc([N+](=O)[O-])c2)cc1 ?
HP1b chromo inh: 4%; Six1-Eya2 inh: -3; BAZ2B inh: inconclusive; CtBP-E1A inh: -2; JMJD2A Tudor inh: -22%; G9a inh: 20µM*

How did CCCCNC(=O)CCCCCn1c(=O)[nH]c2ccccc2c1=O do in these assays?
HP1b chromo inh: 40%; BAZ2B inh: 5%; JMJD2A Tudor inh: -4%; G9a inh: 6%[59 µM]

How did COc1ccc(CNC(=O)COC(=O)/C=C/c2ccco2)cc1 do in these assays?
HP1b chromo inh: 2%; Six1-Eya2 inh: -2; BAZ2B inh: inconclusive; CtBP-E1A inh: 10; JMJD2A Tudor inh: -9%; G9a inh: 56µM*

What do the screens show for `CN(C)c1ccc(NC(=O)CN2C(=O)CC(c3ccccc3)=Nc3ccccc32)cc1`?
HP1b chromo inh: 7%; Six1-Eya2 inh: -6; BAZ2B inh: -5%; CtBP-E1A inh: -2; JMJD2A Tudor inh: -11%; G9a inh: 2µM*

Results for N#CC1=C(N)Oc2cc(O)c(Cl)cc2C1c1cccnc1 (stereo unspecified) ?
HP1b chromo inh: 2%; Six1-Eya2 inh: -5; BAZ2B inh: -14%; JMJD2A Tudor inh: -11%; G9a inh: 32µM*

Results for CN(C)CC1CC/C(=C\c2ccc(O)cc2)C1=O (stereo unspecified) ?
HP1b chromo inh: inconclusive; Six1-Eya2 inh: -29; CtBP-E1A inh: 8; JMJD2A Tudor inh: 89µM*

Results for COc1ccccc1NC(=S)N1CCn2cccc2C1c1cccnc1 (stereo unspecified) ?
HP1b chromo inh: 0%; Six1-Eya2 inh: -8; BAZ2B inh: -33%; CtBP-E1A inh: -13; JMJD2A Tudor inh: -22%; G9a inh: 56µM*

How did CN(CC(=O)Nc1cccc(F)c1)C(=O)/C=C/c1cn(Cc2ccccc2)nc1-c1cccnc1 do in these assays?
HP1b chromo inh: 18%; Six1-Eya2 inh: -16; BAZ2B inh: -10%; CtBP-E1A inh: 3; JMJD2A Tudor inh: -27%; G9a inh: 50µM*

Results for Cc1ccc(NC(=O)C(=O)NCC(c2cccnc2)N2CCc3ccccc3C2)cc1 (stereo unspecified) ?
HP1b chromo inh: 18%; BAZ2B inh: -14%; JMJD2A Tudor inh: -21%; G9a inh: -28%[59 µM]

What do the screens show for `CC(C)CCNC(=O)c1ccc2c(c1)NC(=O)C(CS(=O)(=O)Cc1ccc(F)cc1)N2` (stereo unspecified)?
HP1b chromo inh: 9%; BAZ2B inh: 10%[57.1 µM]; JMJD2A Tudor inh: -17%; G9a inh: inconclusive

How did CCCCn1c(N)c(N(CC(C)C)C(=O)CSc2nn(-c3ccc(F)cc3)c(=S)s2)c(=O)[nH]c1=O do in these assays?
HP1b chromo inh: 33%; Six1-Eya2 inh: 1; CtBP-E1A inh: -3; JMJD2A Tudor inh: -16%

What do the screens show for `CCN(CC)C(=O)c1ccc2c(c1)N(Cc1ccccc1F)C(=O)c1ccccc1S2=O` (stereo unspecified)?
HP1b chromo inh: 40%; BAZ2B inh: -15%; JMJD2A Tudor inh: -5%; G9a inh: 4%[59 µM]

Results for CCc1ccc(NCc2cccn2-c2nnc(N3CCCCCC3)s2)cc1 ?
HP1b chromo inh: -8%; BAZ2B inh: -14%; JMJD2A Tudor inh: inconclusive; G9a inh: -21%[59 µM]

How did O=C1CNC(=O)N1c1ccc(Cl)cc1 do in these assays?
HP1b chromo inh: 49%; Six1-Eya2 inh: 7; BAZ2B inh: 1%; CtBP-E1A inh: 2; JMJD2A Tudor inh: -16%; G9a inh: -4%

What do the screens show for `COc1ccccc1NC(=O)Cn1c(=O)n(Cc2nc(C)no2)c(=O)c2cc3c(cc21)OCO3`?
HP1b chromo inh: 14%; BAZ2B inh: -7%; JMJD2A Tudor inh: -6%; G9a inh: -29%[59 µM]

What do the screens show for `CCOC(=O)C1=C(CSc2nc3c(cc2C#N)CCC3)OC(N)=C(C#N)C1c1ccccc1` (stereo unspecified)?
HP1b chromo inh: -14%; Six1-Eya2 inh: -2; BAZ2B inh: 0%; CtBP-E1A inh: -3; JMJD2A Tudor inh: 25µM*; G9a inh: -1%[59 µM]

Results for CCOc1ccc(NC2SC(=O)N(Cc3ccccc3)C2=O)cc1 (stereo unspecified) ?
HP1b chromo inh: -20%; BAZ2B inh: inconclusive; JMJD2A Tudor inh: inconclusive; G9a inh: 11µM*

How did CC(C)Sc1nc2c(c(=O)[nH]c(=O)n2C)n1Cc1ccccc1 do in these assays?
HP1b chromo inh: 32%; Six1-Eya2 inh: 7; BAZ2B inh: 6%; CtBP-E1A inh: 3; JMJD2A Tudor inh: -5%; G9a inh: 12%

What do the screens show for `CCCc1nc2c(C)cc(C)cc2c(N)c1CC`?
HP1b chromo inh: -11%; Six1-Eya2 inh: -5; BAZ2B inh: -34%; CtBP-E1A inh: -8; JMJD2A Tudor inh: 4.5µM*; G9a inh: inconclusive

How did O=[N+]([O-])c1ccc(C2CCCC/C2=N/O)c([N+](=O)[O-])c1 (stereo unspecified) do in these assays?
HP1b chromo inh: 13%; Six1-Eya2 inh: 7; BAZ2B inh: -15%; CtBP-E1A inh: 0; JMJD2A Tudor inh: 0%; G9a inh: -3%

How did C/C(CC(=O)Nc1ccc(N(C)C)cc1)=N\NC(=O)c1cnccn1 do in these assays?
HP1b chromo inh: -7%; Six1-Eya2 inh: -12; BAZ2B inh: -35%; CtBP-E1A inh: -24; JMJD2A Tudor inh: 79µM*; G9a inh: inconclusive

What do the screens show for `CC(=O)Oc1c(S(=O)(=O)c2ccc(C)cc2)c(C)nn1-c1ccccc1`?
HP1b chromo inh: 26%; Six1-Eya2 inh: 6; BAZ2B inh: -22%; CtBP-E1A inh: -7; JMJD2A Tudor inh: -31%; G9a inh: 11µM*

How did COc1ccc(OC)c(CN2CCN(Cc3cc(=O)oc4cc(O)ccc34)CC2)c1 do in these assays?
HP1b chromo inh: 15%; Six1-Eya2 inh: -12; BAZ2B inh: -19%; CtBP-E1A inh: -6; JMJD2A Tudor inh: -20%; G9a inh: 35µM*

Results for COc1ccc(S(=O)(=O)c2c(C(=O)c3ccc(C)c(C)c3)cnc3ccc(C)cc23)cc1 ?
HP1b chromo inh: 14%; BAZ2B inh: -26%; JMJD2A Tudor inh: inconclusive; G9a inh: -39%[59 µM]

How did CC(=O)N1CCc2cc(S(=O)(=O)NCC(=O)NCc3ccc(Cl)cc3)ccc21 do in these assays?
HP1b chromo inh: 21%; Six1-Eya2 inh: 3; BAZ2B inh: -14%; CtBP-E1A inh: 1; JMJD2A Tudor inh: -8%; G9a inh: 13%

Results for C=CCNC(=O)CC(=O)N/N=C/c1cccs1 ?
HP1b chromo inh: 66%; Six1-Eya2 inh: 15; BAZ2B inh: -15%; CtBP-E1A inh: 0; JMJD2A Tudor inh: -13%; G9a inh: -3%

Screens from PubChem BioAssay.
